Measurements: PubChem BioAssay AID1159580 (chemical genetic matrix, 2015)
Screen size: about 5,500 compounds; about 2,000 (36%) were called active. Inconclusive results (about 18%) are left out. The list shows a part of the results. Values without a mark were called inactive. No stated cut-off is given here; in the data, active means normalized growth mostly below about 0.91 (no sharp cut-off); inconclusive means no clear call, values can overlap the other calls; inactive means mostly above about 0.92.

Assay: chemical genetic growth profiling, strain panel (AID 1159580);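 further: tested at 20 µM; growth read once vehicle control cultures reached saturation at 30 °C; 1 = growth at the plate median or of vehicle wells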
Conditions: growth OD
[1] = S. cerevisiae deletion strains, locus YAL013W, strain DEP1, stronger effect = lower value
[2] = S. cerevisiae deletion strains, locus YBR229C, strain ROT2, stronger effect = lower value
[3] = S. cerevisiae deletion strains, locus YDL101C, strain DUN1, stronger effect = lower value
[4] = S. cerevisiae deletion strains, locus YDR150W, strain NUM1, stronger effect = lower value
[5] = S. cerevisiae deletion strains, locus YEL061C, strain CIN8, stronger effect = lower value
[6] = S. cerevisiae deletion strains, locus YGR078C, strain PAC10, stronger effect = lower value
[7] = S. cerevisiae deletion strains, locus YHR030C, strain SLT2, stronger effect = lower value
[8] = S. cerevisiae deletion strains, locus YHR087W, strain rtc3, stronger effect = lower value
[9] = S. cerevisiae deletion strains, locus YJR043C, strain POL32, stronger effect = lower value
[10] = S. cerevisiae deletion strains, locus YJR075W, strain HOC1, stronger effect = lower value
[11] = S. cerevisiae deletion strains, locus YLR039C, strain RIC1, stronger effect = lower value
[12] = S. cerevisiae deletion strains, locus YLR058C, strain SHM2 (second series), stronger effect = lower value
[13] = S. cerevisiae deletion strains, locus YLR085C, strain ARP6, stronger effect = lower value
[14] = S. cerevisiae deletion strains, locus YLR262C, strain YPT6, stronger effect = lower value
[15] = S. cerevisiae deletion strains, locus YML094W, strain GIM5, stronger effect = lower value
[16] = S. cerevisiae deletion strains, locus YMR219W, strain ESC1, stronger effect = lower value
[17] = S. cerevisiae deletion strains, locus YMR263W, strain SAP30, stronger effect = lower value
[18] = S. cerevisiae deletion strains, locus YNL128W, strain TEP1, stronger effect = lower value
[19] = S. cerevisiae deletion strains, locus YNL153C, strain GIM3, stronger effect = lower value
[20] = S. cerevisiae deletion strains, locus YNL298W, strain CLA4 (second series), stronger effect = lower value
[21] = S. cerevisiae deletion strains, locus YNL322C, strain KRE1, stronger effect = lower value
[22] = S. cerevisiae deletion strains, locus YNR030W, strain Alg12, stronger effect = lower value
[23] = S. cerevisiae deletion strains, locus YPL055C, strain LGE1, stronger effect = lower value
[24] = S. cerevisiae deletion strains, locus YPR135W, strain CTF4, stronger effect = lower value
[25] = S. cerevisiae deletion strains, locus YAL040C, strain CLN3, stronger effect = lower value
[26] = S. cerevisiae deletion strains, locus YCL061C, strain MRC1 (second series), stronger effect = lower value
[27] = S. cerevisiae deletion strains, locus YER002W, strain NOP16, stronger effect = lower value
[28] = S. cerevisiae deletion strains, locus YNL175C, strain NOP13, stronger effect = lower value
[29] = S. cerevisiae deletion strains, locus YNL197C, strain WHI3, stronger effect = lower value
[30] = S. cerevisiae deletion strains, locus YNL224C, strain SQS1, stronger effect = lower value
[31] = S. cerevisiae deletion strains, locus YOR083W, strain WHI5 (second series), stronger effect = lower value
[32] = S. cerevisiae deletion strains, locus YPL241C, strain CIN2, stronger effect = lower value

COc1ccccc1C1CCN(C(=O)c2ccc(F)cc2)CC1
normalized growth [1]: 0.981 | normalized growth [2]: 0.986 | normalized growth (S. cerevisiae deletion strains, locus YCL061C, strain MRC1, stronger effect = lower value): 0.989 | normalized growth [3]: 0.994 | normalized growth (S. cerevisiae deletion strains, locus YDL134C, strain PPH21, stronger effect = lower value): 0.983 | normalized growth [4]: 0.988 | normalized growth [5]: 0.965 | normalized growth [6]: 0.982 | normalized growth [7]: 0.754 | normalized growth [8]: 1.01 | normalized growth [9]: 0.987 | normalized growth [10]: 1 | normalized growth [11]: 1.03 | normalized growth [12]: 0.981 | normalized growth [13]: 0.901 | normalized growth [14]: 1.01 | normalized growth [15]: 0.944 | normalized growth [16]: 0.976 | normalized growth [17]: 0.994 | normalized growth [18]: 0.986 | normalized growth [19]: 0.989 | normalized growth [20]: 0.982 | normalized growth [21]: 0.978 | normalized growth [22]: 0.967 | normalized growth (S. cerevisiae deletion strains, locus YOL006C, strain TOP1, stronger effect = lower value): 0.852 | normalized growth [23]: 0.926 | normalized growth [24]: 0.975

COc1ccccc1N1CCN(CCCCNC(=O)c2ccc3ccccc3c2)CC1
normalized growth [25]: 0.951 | normalized growth [26]: 0.988 | normalized growth (S. cerevisiae deletion strains, locus YDR363W, strain ESC2, stronger effect = lower value): 1.03 | normalized growth [27]: 0.996 | normalized growth [6]: 0.981 | normalized growth [17]: 0.978 | normalized growth (S. cerevisiae deletion strains, locus YMR307W, strain GAS1, stronger effect = lower value): 0.995 | normalized growth [28]: 1.03 | normalized growth [29]: 1.01 | normalized growth [30]: 0.983 | normalized growth [31]: 1.06 | normalized growth [23]: 0.999

COc1ccccc1C1CCN(Cc2ccc3ccccc3c2)CC1
normalized growth [1]: 0.981 | normalized growth [2]: 0.965 | normalized growth [3]: 0.973 | normalized growth [4]: 1 | normalized growth [5]: 0.915 | normalized growth [6]: 0.986 | normalized growth [7]: 0.529 (active) | normalized growth [8]: 0.987 | normalized growth [9]: 1.01 | normalized growth [10]: 0.99 | normalized growth [11]: 0.98 | normalized growth [12]: 0.985 | normalized growth [13]: 0.91 | normalized growth [14]: 0.904 | normalized growth [15]: 0.885 | normalized growth [16]: 1 | normalized growth [17]: 1.01 | normalized growth [19]: 0.962 | normalized growth [20]: 0.888 | normalized growth [21]: 0.989 | normalized growth [22]: 0.963 | normalized growth [23]: 1.02 | normalized growth [32]: 0.911 | normalized growth [24]: 0.773 | normalized growth (S. cerevisiae strains, strain wild type, stronger effect = lower value): 0.885 (active)

Nc1cc(Cl)c(NC2=NCCN2)c(Cl)c1
normalized growth [25]: 0.982 | normalized growth [26]: 1 | normalized growth [27]: 1 | normalized growth (S. cerevisiae deletion strains, locus YGR229C, strain SMI1, stronger effect = lower value): 1.01 | normalized growth [10]: 0.998 | normalized growth [18]: 1 | normalized growth [19]: 0.987 | normalized growth [28]: 1.02 | normalized growth [29]: 1 | normalized growth [30]: 1.02 | normalized growth [31]: 1.04 | normalized growth [32]: 1

C/C(=N/NC(N)=S)c1ccccn1
normalized growth (S. cerevisiae deletion strains, locus YAR019C, strain CDC15, stronger effect = lower value): 0.962 | normalized growth (S. cerevisiae deletion strains, locus YBL105C, strain PKC1, stronger effect = lower value): 0.98 | normalized growth (S. cerevisiae deletion strains, locus YBR135W, strain CKS1, stronger effect = lower value): 0.971 | normalized growth (S. cerevisiae deletion strains, locus YBR136W, strain MEC1, stronger effect = lower value): 0.962 | normalized growth (S. cerevisiae deletion strains, locus YBR160W, strain CDC28, stronger effect = lower value): 0.985 | normalized growth (S. cerevisiae deletion strains, locus YDL017W, strain CDC7, stronger effect = lower value): 0.987 | normalized growth (S. cerevisiae deletion strains, locus YDL028C, strain MPS1, stronger effect = lower value): 0.97 | normalized growth [3]: 0.982 | normalized growth (S. cerevisiae deletion strains, locus YDL108W, strain KIN28, stronger effect = lower value): 0.97 | normalized growth (S. cerevisiae deletion strains, locus YDL132W, strain cdc53, stronger effect = lower value): 0.949 | normalized growth (S. cerevisiae deletion strains, locus YDL214C, strain PRR2, stronger effect = lower value): 0.932 | normalized growth (S. cerevisiae deletion strains, locus YDR052C, strain DBF4, stronger effect = lower value): 0.963 | normalized growth (S. cerevisiae deletion strains, locus YDR054C, strain cdc34, stronger effect = lower value): 0.944 | normalized growth (S. cerevisiae deletion strains, locus YDR226W, strain ADK1, stronger effect = lower value): 0.971 | normalized growth (S. cerevisiae deletion strains, locus YDR477W, strain SNF1, stronger effect = lower value): 0.878 | normalized growth (S. cerevisiae deletion strains, locus YER123W, strain YCK3, stronger effect = lower value): 0.874 | normalized growth (S. cerevisiae deletion strains, locus YER133W, strain GLC7, stronger effect = lower value): 0.889 | normalized growth (S. cerevisiae deletion strains, locus YFL009W, strain cdc4, stronger effect = lower value): 0.939 | normalized growth (S. cerevisiae deletion strains, locus YFL029C, strain CAK1, stronger effect = lower value): 0.945 | normalized growth (S. cerevisiae deletion strains, locus YFR003C, strain YPI1, stronger effect = lower value): 0.985 | normalized growth (S. cerevisiae deletion strains, locus YFR019W, strain FAB1, stronger effect = lower value): 0.908 | normalized growth (S. cerevisiae deletion strains, locus YFR028C, strain CDC14, stronger effect = lower value): 0.962 | normalized growth (S. cerevisiae deletion strains, locus YGR040W, strain KSS1, stronger effect = lower value): 0.875 | normalized growth (S. cerevisiae deletion strains, locus YGR052W, strain FMP48, stronger effect = lower value): 0.951 | normalized growth (S. cerevisiae deletion strains, locus YGR092W, strain DBF2, stronger effect = lower value): 0.833 | normalized growth [7]: 0.861 | normalized growth (S. cerevisiae deletion strains, locus YHR079C, strain IRE1, stronger effect = lower value): 0.779 | normalized growth (S. cerevisiae deletion strains, locus YHR082C, strain KSP1, stronger effect = lower value): 0.932 | normalized growth (S. cerevisiae deletion strains, locus YHR205W, strain SCH9, stronger effect = lower value): 0.957 | normalized growth (S. cerevisiae deletion strains, locus YIL147C, strain SLN1, stronger effect = lower value): 0.958 | normalized growth (S. cerevisiae deletion strains, locus YJL095W, strain BCK1, stronger effect = lower value): 0.871 | normalized growth (S. cerevisiae deletion strains, locus YJL128C, strain PBS2, stronger effect = lower value): 0.975 | normalized growth (S. cerevisiae deletion strains, locus YJL157C, strain FAR1, stronger effect = lower value): 0.88 | normalized growth (S. cerevisiae deletion strains, locus YJR016C, strain ILV3, stronger effect = lower value): 0.967 | normalized growth (S. cerevisiae deletion strains, locus YJR066W, strain TOR1 (second series), stronger effect = lower value): 0.874 | normalized growth (S. cerevisiae deletion strains, locus YJR066W, strain TOR1, stronger effect = lower value): 0.881 | normalized growth (S. cerevisiae deletion strains, locus YKL048C, strain ELM1, stronger effect = lower value): 0.941 | normalized growth (S. cerevisiae deletion strains, locus YKL067W, strain YNK1, stronger effect = lower value): 0.951 | normalized growth (S. cerevisiae deletion strains, locus YKL101W, strain HSL1, stronger effect = lower value): 0.91 | normalized growth (S. cerevisiae deletion strains, locus YKL193C, strain SDS22, stronger effect = lower value): 0.971 | normalized growth (S. cerevisiae deletion strains, locus YKL203C, strain TOR2, stronger effect = lower value): 0.9 | normalized growth (S. cerevisiae deletion strains, locus YLR113W, strain HOG1, stronger effect = lower value): 0.93 | normalized growth (S. cerevisiae deletion strains, locus YLR133W, strain CKI1, stronger effect = lower value): 0.911 | normalized growth (S. cerevisiae deletion strains, locus YLR403W, strain SFP1, stronger effect = lower value): 0.843 | normalized growth (S. cerevisiae deletion strains, locus YML070W, strain DAK1, stronger effect = lower value): 0.918 | normalized growth (S. cerevisiae deletion strains, locus YMR001C, strain CDC5, stronger effect = lower value): 0.967 | normalized growth (S. cerevisiae deletion strains, locus YMR205C, strain PFK2 (second series), stronger effect = lower value): 0.945 | normalized growth (S. cerevisiae deletion strains, locus YMR277W, strain FCP1, stronger effect = lower value): 0.978 | normalized growth (S. cerevisiae deletion strains, locus YNL006W, strain LST8, stronger effect = lower value): 0.988 | normalized growth (S. cerevisiae deletion strains, locus YNL020C, strain ARK1, stronger effect = lower value): 0.917 | normalized growth (S. cerevisiae deletion strains, locus YNL161W, strain CBK1, stronger effect = lower value): 0.978 | normalized growth (S. cerevisiae deletion strains, locus YNL183C, strain NPR1, stronger effect = lower value): 0.895 | normalized growth (S. cerevisiae deletion strains, locus YNL207W, strain RIO2, stronger effect = lower value): 0.936 | normalized growth (S. cerevisiae deletion strains, locus YNL222W, strain SSU72, stronger effect = lower value): 0.977 | normalized growth (S. cerevisiae deletion strains, locus YNL307C, strain MCK1 (second series), stronger effect = lower value): 0.862 | normalized growth (S. cerevisiae deletion strains, locus YOL078W, strain AVO1, stronger effect = lower value): 0.964 | normalized growth (S. cerevisiae deletion strains, locus YOL136C, strain PFK27, stronger effect = lower value): 0.957 | normalized growth (S. cerevisiae deletion strains, locus YOR061W, strain CKA2, stronger effect = lower value): 0.891 | normalized growth (S. cerevisiae deletion strains, locus YOR119C, strain RIO1, stronger effect = lower value): 0.906 | normalized growth (S. cerevisiae deletion strains, locus YOR231W, strain MKK1, stronger effect = lower value): 0.875 | normalized growth (S. cerevisiae deletion strains, locus YOR329C, strain SCD5, stronger effect = lower value): 0.968 | normalized growth (S. cerevisiae deletion strains, locus YPL031C, strain PHO85, stronger effect = lower value): 0.863 | normalized growth (S. cerevisiae deletion strains, locus YPL153C, strain RAD53, stronger effect = lower value): 0.828 | normalized growth (S. cerevisiae deletion strains, locus YPL204W, strain HRR25, stronger effect = lower value): 0.85 | normalized growth (S. cerevisiae deletion strains, locus YPL209C, strain IPL1, stronger effect = lower value): 0.98 | normalized growth (S. cerevisiae deletion strains, locus YPL256C, strain CLN2, stronger effect = lower value): 0.951 | normalized growth (S. cerevisiae deletion strains, locus YPR025C, strain CCL1, stronger effect = lower value): 0.975 | normalized growth (S. cerevisiae deletion strains, locus YPR106W, strain ISR1, stronger effect = lower value): 0.984 | normalized growth (S. cerevisiae deletion strains, locus YPR111W, strain DBF20, stronger effect = lower value): 0.983 | normalized growth (S. cerevisiae deletion strains, strain NNK1, stronger effect = lower value): 0.993 | normalized growth (S. cerevisiae deletion strains, strain TSCII, stronger effect = lower value): 0.975
